Active and inactive are the calls of the source.
Test: small-molecule microarray binders of probe aXIP, primary screen, biochemical, NeuroSMM set, 635/667 nm fluorescence (AID 1119);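 note: probe is the protein aXip251-270 applied at 1 µg/mL to compound-printed slides; binding of probe to printed compounds measured as 667 nm fluorescence plus signal to noise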
Details: higher = more signal, called active from +8 up or from −8 down

Structure (SMILES)	composite Z-score
COC(=O)[C@@]1(Cc2ccccc2)[C@@H]2[C@@H](CC(=O)[C@H]2CC(=O)C(=O)N(C)C)CN1C(=O)c1ccccc1	-0.077 (inactive)
COCCOC(=O)N1C(=O)[C@@]2(c3cc(C#Cc4ccc(OC)cc4)ccc31)[C@H](C(=O)Nc1nc3ccccc3s1)[C@H]1C(=O)O[C@H](c3ccccc3)[C@H](c3ccccc3)N1[C@@H]2c1ccccc1OCCO	-0.331 (inactive)
CCc1cccc(NC(=O)O[C@H]2[C@H](OC(=O)Nc3ccc4c(c3)OCO4)[C@H](OC(=O)Nc3ccc4c(c3)OCO4)[C@@H](OC)O[C@@H]2CO)c1	1.31 (inactive)
C=C(COC)/C(=C/C[C@H](OC(=O)c1ccncc1)c1cccc(OCCO)c1)c1cnc2ccccc2c1	1.56 (inactive)
COCCn1c(C(=O)N2CCCC2)cc2c1C[C@H]1CN(C(=O)c3ccccc3)[C@@](Cc3ccccc3)(C(=O)OC)[C@@H]21	0.239 (inactive)
O=C1C2C=CC(C(O)C(c3ccccc3)c3ccccc3)N(Nc3ccccc3)C2C(=O)N1c1ccccc1 (stereo not drawn)	0.312 (inactive)
Cc1ccc(S(=O)(=O)N2[C@@H](c3ccccc3)C(C(=O)O)=CC[C@H]2c2ccc(C#N)cc2)cc1	0.661 (inactive)
C=CCC(OC(C)=O)[C@@H]1[C@@H](N(Cc2cc3ccccc3o2)C(=O)c2ccc(-c3ccccc3)cc2)c2cc(OCCCO)ccc2N1C(=O)c1ccc2ccccc2n1 (stereo partly drawn)	0.176 (inactive)

Test: small-molecule binders of probe aNOTCH3, primary screen, biochemical, small-molecule microarray, 635/667 nm fluorescence (AID 1120);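 note: probe is a biotin-tagged antibody raised against NOTCH3 rather than NOTCH3 protein; score merges spot fluorescence near 667 nm with spot signal to noise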
Details: higher = more signal

Structure (SMILES)	composite z-score
COCCCNC(=O)[C@@]1(Sc2ccc(C)cc2)CC(=O)N(C2CCCCC2)[C@@H]1c1ccc(CO)cc1I	0.145
[N-]=[N+]=NCc1ccccc1C[C@]1(C(=O)O)COC(c2ccc(OCCCO)cc2)=N1	-0.0525
COC(=O)[C@@]1(Cc2ccc(OC)cc2)[C@H]2c3cc(C(=O)N(C)C)n(Cc4ccsc4Br)c3C[C@H]2CN1C(=O)c1ccccc1	0.69
CCCCC(=C=CC[C@@H](O)c1ccc(OCCO)cc1)C[C@@H](O)c1ccccn1	0.0557
O=C1NC(=O)C2C1C=CC(C(O)c1cccc(O)c1)N2Nc1ccc(Cl)cc1Cl (stereo not drawn)	-0.0043
[N-]=[N+]=NCc1ccccc1C[C@]1(C(=O)NCc2ccccc2)N=C(c2ccc(OCCCO)cc2)O[C@H]1c1ccccc1CN=[N+]=[N-]	0.192
O=C1O[C@H](c2ccccc2)[C@H](c2ccccc2)N2[C@H]1[C@@H](C(=O)N1CCN(c3ncccn3)CC1)[C@]1(C(=O)Nc3ccccc31)[C@H]2c1ccc(O)cc1	-0.0932
COC(=O)[C@@]1(Cc2ccc(F)cc2)[C@H]2c3cc(C(=O)N4CCCC4)n(CCO)c3C[C@H]2CN1C(=O)c1ccccc1	0.329
O=C1NC(=O)C2C1C=CC(C(O)c1ccc(F)cc1)N2Nc1ccccn1 (stereo not drawn)	-0.004
CC[C@H](C)C(=O)O[C@H]1CC[C@]2(C)C3=C(CCC2C1(C)C)[C@]1(C)CC[C@H]([C@H](C)CCCC(C)C)[C@@]1(C)CC3 (stereo partly drawn)	-0.0947
CCCC[C@H]1OB(O)C[C@H]2C1=C(COC)C[C@H]1C(=O)C=CC(=O)[C@H]12	0.029
CCCCCCCCCCC(O)C1C=CC2C(=O)N(C)C(=O)C2N1N1CCCCC1 (stereo not drawn)	-0.256
C=CC[C@]1(C(=O)NCCCOC)N=C(c2ccc(OCCCO)cc2)O[C@H]1c1ccccc1	0.0522
CC1CC/C=C\[C@H]2OC34C=CCN(c5ccc(Cl)cc5)C(=O)[C@H]3N(CCCO)C(=O)[C@]4(C)C2C(=O)O1 (stereo partly drawn)	-0.235
C=C(CC1([C@@H](NP(=O)(c2ccccc2)c2ccccc2)[C@H]2C[C@@H]2CCN(C(=O)OCC)S(=O)(=O)c2ccc(C)cc2)CC1)c1ccccc1	0.6
COCC1=C([C@H](O)CCc2ccccc2)[C@H](CO)n2c(=O)n(-c3ccccc3)c(=O)n2C1	-0.0014
COC(=O)c1ccc([C@H](NC(=O)c2ccccc2)[C@]2(C)C[C@H]2C2CCCCC2)cc1	0.237
COCCOC(=O)N1C(=O)[C@@]2(c3cc(C#CC4=CCCCC4)ccc31)[C@H](c1ccccc1OCCO)N1[C@H](c3ccccc3)[C@H](c3ccccc3)OC(=O)[C@H]1[C@@H]2C(N)=O	0.0174

Structure (SMILES)	composite z-score
C=CCC(OC(C)=O)[C@@H]1[C@@H](N(Cc2cc3ccccc3o2)C(=O)Cc2ccc(OC)cc2)c2cc(OCCCO)ccc2N1C(=O)Cc1ccc2ccccc2c1 (stereo partly drawn)	-0.0391
COc1ccc([Si](C)(C)[C@H]2[C@H](CCO)O[C@@]3(C(=O)N(Cc4ccccc4)c4ccc(N(C=O)c5ccccc5)cc43)[C@@H]2C)cc1	0.0576
CC(C)CNC(=O)[C@@H]1c2ccccc2C(=O)N(Cc2ccccc2Cl)[C@H]1c1ccc(CO)cc1	-0.212
CCCCNC(=O)c1ccc(C#C[Si](C)(C)C)c(OC(C)=O)c1	-0.0328
COc1cc2c(cc1O)C(c1ccc(CN3CCCC3)cc1)N(Cc1cccc(OC(F)(F)F)c1)CC2 (stereo not drawn)	-0.0795
C=CCOC(=O)[C@H]1[C@@H]2C(=O)O[C@@H](c3ccccc3)[C@@H](c3ccccc3)N2[C@@H](c2ccc(OCCOC(=O)[C@H]3C[C@H]4C(=O)NCC(=O)N4[C@H]3c3ccc(O)cc3)cc2)[C@]12C(=O)Nc1ccc(I)cc12	-0.0647
NC(=O)N1C(=O)C2C(C1=O)C1C=C(CCCO)C2C(c2ccc(CN3CCCC3)cc2)N1Cc1cccc(OC(F)(F)F)c1 (stereo not drawn)	0.0142
C=C(CCCC)C(=O)CC[C@H](OC(C)=O)c1ccccc1OCCO	0.156
C=CCC(OC(C)=O)[C@@H]1[C@@H](N(Cc2cccc3ccccc23)C(=O)c2ccc(-c3ccccc3)cc2)c2cc(OCCCO)ccc2N1C(=O)c1ccc2ccccc2n1 (stereo partly drawn)	0.119
COC(=O)[C@@]1(Cc2ccccc2)[C@@H]2[C@@H](CC(=O)[C@H]2CC(=O)C(=O)N(C)C)CN1C(=O)c1ccccc1	-0.0288
COCCOC(=O)N1C(=O)[C@@]2(c3cc(C#Cc4ccc(OC)cc4)ccc31)[C@H](C(=O)Nc1nc3ccccc3s1)[C@H]1C(=O)O[C@H](c3ccccc3)[C@H](c3ccccc3)N1[C@@H]2c1ccccc1OCCO	0.124
CCc1cccc(NC(=O)O[C@H]2[C@H](OC(=O)Nc3ccc4c(c3)OCO4)[C@H](OC(=O)Nc3ccc4c(c3)OCO4)[C@@H](OC)O[C@@H]2CO)c1	0.337
C=C(COC)/C(=C/C[C@H](OC(=O)c1ccncc1)c1cccc(OCCO)c1)c1cnc2ccccc2c1	0.279
COCCn1c(C(=O)N2CCCC2)cc2c1C[C@H]1CN(C(=O)c3ccccc3)[C@@](Cc3ccccc3)(C(=O)OC)[C@@H]21	0.676
O=C1C2C=CC(C(O)C(c3ccccc3)c3ccccc3)N(Nc3ccccc3)C2C(=O)N1c1ccccc1 (stereo not drawn)	0.278
Cc1ccc(S(=O)(=O)N2[C@@H](c3ccccc3)C(C(=O)O)=CC[C@H]2c2ccc(C#N)cc2)cc1	-0.0647
C=CCC(OC(C)=O)[C@@H]1[C@@H](N(Cc2cc3ccccc3o2)C(=O)c2ccc(-c3ccccc3)cc2)c2cc(OCCCO)ccc2N1C(=O)c1ccc2ccccc2n1 (stereo partly drawn)	-0.0362

Source: PubChem BioAssay
